Screen size: about 53,000 sequences; about 3,700 (7%) were called active. This excerpt belongs to a sample that is enriched for actives. Unmarked numbers belong to inactive results.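 How the source made its calls: active means gene knockdowns whose robust z-score for IL-1 alpha signal is at least 2 or at most -2, so actives lie on both sides; inactive means the rest.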
Test: Components of the Cytosolic LPS Sensing Pathway: Gene Identification via Genome-wide siRNA Screen;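 further: robust z of the log signal after scaling to non-targeting control siRNA wells of the plate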
Settings: RAW264.7 macrophages, IL-1a HTRF, actives lie on both sides, screened at 100 nM (by protocol), cells primed 5 h with Pam3CSK4 first
In short: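 Three distinct siRNAs per gene were tested singly at 100 nM in RAW264.7 macrophages. Following Pam3CSK4 priming and 24 hour LipidA transfection, IL-1a secretion was read by HTRF.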
GGACUAUGAGCAGAUGAAGTT against Calcb gave a z-score of -0.217. Work on GGAAUUUGUGGAGAAACUATT against Gabbr1 yielded a z-score of -0.232. In the case of GCUUGCCUGACCUGAAACATT against Apool, the z-score is reported as -2.38 (active). In the case of CGGAUUCGGGAAUUCUAUCTT against Pcgf1, the z-score is reported as 0.143. GGACCAGGUUUGUUUUUUATT against Stom gave a z-score of 1.03. In the case of GGUAAAACCCAAUAGUAACTT against Gclm, the z-score is reported as 0.45. For GGUGCAGGCCAUGAUUUACTT against C1qtnf4, the z-score was 2.65 (active). GGUGAUGCCUUAUUUUGAATT against Ap5s1 showed a z-score of -1.1. GGCUUUGACCCGAAAAGAATT against Tut4 gave a z-score of -0.0161. Work on GGUUAAAUGUCGUUUAUACTT against Rasa3 yielded a z-score of 0.308. With CCAGUUAAGCCAAACUAUGTT against Wdr5 the z-score was -2.21 (active). Sequence CCGUGGAUUGUGGAAUAAUTT against Xpnpep3 has a z-score of -1.39. For GGUCCAUUAGCUAAAUCUUTT against Mysm1, the z-score was 1.87. For CCACGAGAAGUGGAUAUUATT against Plcxd3, the z-score was -1.1. For GGACCAGAAACCGUGAUAATT against Immp2l, the z-score was 3.96 (active). In the case of GGGCCUUCACAAUGUCCUUTT against Brca1, the z-score is reported as 2.68 (active). For GGAAAGAAUGAGGAUGUGGTT against Pitx2, the z-score was -2.07 (active). For “GCUCGUUUGUGUAUAAGGATT against 4930503L19Rik”, the z-score was 0.276. GGCAAUACAAACAAGUUCUTT against Klhdc2 gave a z-score of 1.05. With GGAAGCAAUGUGAGAAAUUTT against Tmem91 the z-score was 2.54 (active). Sequence GCUAGACCAGAAGAAAGUATT against Gid8 has a z-score of -1.65. Sequence AUGCCUAUACAAUUCUGUGTT against Olfr1167 has a z-score of 0.0339. In the case of AACGUAAUUAGCGUGAAUUTT against Cyp2j11, the z-score is reported as 0.337. GGAGACAUUCACUGUCUUCTT against Ephb4 showed a z-score of -0.322. With AUGUAUUGAGUCAGGCAUCTT against Olfr243 the z-score was 2.32 (active). GCUUACCUUUGGAUUCAAATT against Cd68 gave a z-score of -0.446. For GCUUCUUCUGUGAACUUCCTT against Olfr854, the z-score was -0.939. Work on GGUAAAAAAUGCUUUCAACTT against Olfr1008 yielded a z-score of 0.696. GCAGGAAGUAAAAUCUCUUTT against Tmem183a showed a z-score of 0.707. In the case of CCAUACAGAUCGCACCCUGTT against Txndc15, the z-score is reported as -2.15 (active). With GGAUAAGAGGGUGAAGUCATT against Cdyl2 the z-score was -1.06. UUCUUGACAGCUGGAAGAGTT against Irgc1 gave a z-score of 0.12. For GCCAUUGCUAGUAAUUCUUTT against Vkorc1l1, the z-score was 0.444. Sequence GGAGUUCACCAGCUACCAATT against Myoz3 has a z-score of -0.537. With GUCAAGAAUAUUAUGACCCTT against Vamp8 the z-score was 0.516. In the case of CCGCCUAGCUGAUCUUGUGTT against Aldh1b1, the z-score is reported as -0.495. Work on GGAACAGUGCUUGUAUCAGTT against Clasrp yielded a z-score of 0.675. With CCUGAAAACCAUGCAAUACTT against Tas2r125 the z-score was -2.37 (active). GGAGAAAAUCAACAAGAUCTT against Ppp2r2c showed a z-score of -0.437. With CCAUAAACUAUGAGUUUUGTT against Elovl7 the z-score was 2.4 (active). In the case of GCCUUGAUCCUACUGUAACTT against Amigo3, the z-score is reported as 2.12 (active). GGCUGAGAAGCAGACUUCCTT against Dclk3 showed a z-score of 1.23. With GGCAAAAGCGAAGAAUUUATT against E2f5 the z-score was 2.69 (active). Work on CCACCGAAAUCCUUAUUUUTT against Ppargc1a yielded a z-score of 0.522. Sequence GGUCAACCAUUCCUCUUGATT against Ccdc9b has a z-score of 0.409. “GGUAAACAUUGCUACUUUGTT against Mpdz” gave a z-score of 0.935. In the case of GGAACCAGGUAGCAGAUCUTT against Cdk2ap2, the z-score is reported as -2.61 (active). In the case of GGACCGUCAGUGUCAUGGATT against Zfp397, the z-score is reported as -2.55 (active). With GGAUGAUGACGACAUUGAUTT against Eef1b2 the z-score was 0.292. Sequence GGAGAAGUCUUCAUUUGAATT against Tubgcp2 has a z-score of -0.331. GCCUCAAUUCCUCUACGCUTT against Sytl1 showed a z-score of -1.34. CCUAUUUUAACCUUACGUGTT against Bdh1 gave a z-score of -0.443. Sequence GGUCUGUACUUGUUUAGAATT against Vwa3b has a z-score of 0.42. In the case of GGCAACUGACUAUUUAUUATT against Kcnk13, the z-score is reported as 0.558. CCUGAUACCCAAAGACUCATT against Dnaic1 showed a z-score of -1.38. Work on GGCCUACCUUACCCUAAGATT against Adam32 yielded a z-score of 0.513. With CCACUAAGGUUUGAAGAAGTT against Nes the z-score was 1.21. For GGGCAAUUUGGAGCUUACCTT against Erbb2, the z-score was -0.952. Work on GCUGAUUGCCUCGGAGAAUTT against Shmt1 yielded a z-score of -0.0766. For GGAAUCUCACCAAUCCAAATT against Rab14, the z-score was -0.364. With GCUCACAGCAGCAUUUUACTT against 1700034H15Rik the z-score was -2.48 (active). In the case of GGAUUGAGAAAAUCUACAUTT against Tnfrsf8, the z-score is reported as 0.505. For CCUUCCAUGGUGAGGAUAATT against Stim1, the z-score was -2 (active). In the case of GGAUUUAGCCAAUCAAUCUTT against Cdc14b, the z-score is reported as -0.872. Work on CGGUGAUAGUGGAGUUUGUTT against Olfr266 yielded a z-score of 0.542. In the case of GGAAGAUGCCUACUUCAGATT against 4632433K11Rik, the z-score is reported as 2.5 (active). Work on GGUUACCAGAAAAUAACUATT against E130114P18Rik yielded a z-score of 0.852. For GGAUUCAGAAAUCUGGAAATT against Nmnat3, the z-score was -0.199. For CGCCGCAGUAUUAAUGGCUTT against Nxph4, the z-score was 0.225. For GGCAUACAAAGCCCUCUAUTT against Kcnrg, the z-score was -0.457. GGCAGCUUUGGAACAACUATT against Zc3h14 gave a z-score of -0.477. GGUAAAAGACUAAAGAAGATT against Coch gave a z-score of -0.485. Work on GGCAGCGAAAGUUUUCAAGTT against Pcdhga12 yielded a z-score of 0.721. In the case of GCCGCACCGAAAGUGAAAUTT against Copz2, the z-score is reported as -0.391. In the case of GGGACAAGUGACUGAAUUGTT against Dio3, the z-score is reported as 0.408. GCAAAGUCCAGUGAACAACTT against Gtse1 showed a z-score of -1.15. For GCUUCAGUGGCUACUCUUGTT against H2-M2, the z-score was 0.63. GCUCAAAGGACCUCUGAGCTT against Slc29a2 showed a z-score of -1.28. In the case of GGGUGUUCCAGAAGUAUCUTT against Lars2, the z-score is reported as -1.76. Sequence GCCGAUACUUGAGCCAGUUTT against Srd5a1 has a z-score of 0.477. GCAGCUAAAACAAGUUUGATT against Sntg2 showed a z-score of -0.565. Work on GCCUCUGAAAGUGUAAUUATT against Ccdc103 yielded a z-score of 0.184. GGUGAUACGUAUUUUUUAGTT against Pan3 showed a z-score of -1.09. GCCAGAGUACCACAUUAGUTT against Pcdhga4 showed a z-score of 0.921. With GGAGAGACUUGAGAUUGUCTT against Ptx3 the z-score was 0.245. With GGUAAAGGUAAACUUAUACTT against Vmn1r148 the z-score was -4.68 (active). For GGUACAGAAACAGUUAGUUTT against Olfr432, the z-score was 0.328. With GGCCAUCUCCUUCAACUAUTT against Ugt2a1 the z-score was 1.24. GCAUCCCUUCCGAGAAACATT against Bag6 gave a z-score of 0.916. GGACUUAUCAAGCUGGUUUTT against Rps25 showed a z-score of -1.48. GGCCCGAAACAAGAAAUCCTT against Ikbke showed a z-score of 0.957. Work on GGAAAACACGUUCACUAUATT against Elp2 yielded a z-score of 0.021. For GGUGAAUAAAGACCGAGGUTT against Anks6, the z-score was -1.58. With CCAGUGAUCAGUUUUAACGTT against Adamts20 the z-score was 0.184. In the case of GGAGGUGAUGCAGAUGCUGTT against Gpi1, the z-score is reported as 3.06 (active). “GGAAAGUGUUCUCUACAUGTT against Olfr1093” gave a z-score of 0.878. Work on GCAAGCUAGAGAAAAUCAGTT against Serpinb3b yielded a z-score of -0.231. In the case of GGCUAUGACAAUGCCUACATT against Maged2, the z-score is reported as 0.00495. GGGAAACAGAUGAAAGAGUTT against Relch showed a z-score of 0.0344. Sequence GGACAACAUUGACAAGUUCTT against Clcn7 has a z-score of 1.36. Sequence CGUAGAAGAGUACAUGAUUTT against Pdcd10 has a z-score of -0.526. GGGUCUCCGAAACUACUUATT against Tmem144 gave a z-score of 0.00626. For GUACAAGCUCAAGUGCUCGTT against Casz1, the z-score was -0.463. With GGCAAGAAGUGUGAUGAACTT against Kansl3 the z-score was -2.81 (active). With CCACCUUGGUCUAAUUUCUTT against Slitrk4 the z-score was -2.06 (active). With GCUGGGAUAUGAAAUCUAUTT against Gprc6a the z-score was 2.74 (active). GCAAGUAGAAACCCUUAAUTT against Scara5 showed a z-score of -0.0354. GGGAGAAGUGCUGUGGAUUTT against Fras1 showed a z-score of 0.401.

Reference: PubChem BioAssay AID1508600 (Functional Genomics Laboratory (NCATS/FGL), 2020)
